Laboratory results as given in PubChem BioAssay (NCI).
Compounds without any hit were thinned out: in the full panel of roughly 83,000, 20% have a hit.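 Assay: single dose, 48 h. Readout: percent growth (0 = no net growth; negative = cell death). Active: <10.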 A number with no mark means an inactive call. Active and inactive are the calls of the source.

Columns and labels:
Assay in all cases: NCI-60 one-dose screen, 48 h (100 = growth as untreated, 0 = no growth, -100 = all killed)
Conditions in all cases: 10 µM unless noted
[1] = test system: SK-MEL-2 melanoma
[2] = test system: EKVX NSCLC
[3] = test system: SN12C renal
[4] = test system: UO-31 renal
[5] = test system: TK-10 renal
[6] = test system: ACHN renal
[7] = test system: CAKI-1 renal
[8] = test system: CCRF-CEM leukemia
[9] = test system: RPMI-8226 leukemia
[10] = test system: OVCAR-8 ovarian
[11] = test system: OVCAR-5 ovarian
[12] = test system: OVCAR-4 ovarian
[13] = test system: SK-OV-3 ovarian
[14] = test system: IGROV1 ovarian
[15] = test system: OVCAR-3 ovarian
[16] = test system: HS 578T breast
[17] = test system: NCI/ADR-RES ovarian
[18] = test system: A498 renal
[19] = test system: MOLT-4 leukemia
[20] = test system: SR leukemia

| SMILES | growth [1] [%] | growth [2] [%] | growth [3] [%] | growth [4] | growth [5] [%] | growth [6] | growth [7] | growth [8] | growth [9] | growth [10] [%] | growth [11] | growth [12] | growth [13] [%] | growth [14] | growth [15] | growth [16] [%] | growth [17] | growth [18] [%] | growth [19] | growth [20] |
| --- | --- | --- | --- | --- | --- | --- | --- | --- | --- | --- | --- | --- | --- | --- | --- | --- | --- | --- | --- | --- |
| CCCCN(C(=O)CC)c1ccccc1 | 108 | 97 | 99.3 | 86.7% | 97.2 | 103% | 101% | -8.28% (active) | 85.1% | 101 | 105% | 105% | 114 | 102% | 111% | 99.4 | 110% |  |  |  |
| CCCCCC#CC(=O)O | 107 | 99.8 | 105 | 81.5% | 104 | 97.1% |  | 102% | 99.7% | 98.3 | 105% | 103% | 102 | 100% | 123% |  | 119% | 105 | 101% | 97.7% |
| OCCOc1ccc(-c2cc(-c3ccccn3)nc(-c3ccccn3)c2)cc1 | 37.6 | 18.5 | 11.7 | -14.5% (active) | 28 | 3.04% (active) | 3.07% (active) | 3.02% (active) | 2.3% (active) |  | -36.4% (active) | 5.18% (active) | 18.5 | -17.6% (active) | -32.7% (active) |  | -57% (active) |  | -6.16% (active) | 5.14% (active) |
| CC12CCC3c4ccc(O)cc4CCC3C1CCC2=O (stereo not drawn) | 98.7 | 83.8 | 96.2 | 81.7% | 91.1 | 103% | 102% | 93.7% | 98.8% | 100 | 112% | 106% | 117 |  | 112% | 104 | 111% |  | 81.1% |  |
| S=C=Nc1ccc2ccccc2c1 | 106 | 103 | 111 | 85.1% | 109 | 100% | 87.7% | 106% | 103% | 105 | 107% |  |  | 117% | 114% | 104 | 102% |  | 98.1% |  |
| C=CCc1cc(OC)c(O)c(OC)c1 | 102 | 101 | 102 | 92.5% | 113 | 102% | 97.6% | 109% | 97.6% | 103 | 96.8% | 102% | 103 | 113% | 106% | 107 | 99.8% |  | 102% |  |
| CN(C)c1ncnc2c1cnn2C | 110 | 102 | 97.2 | 90.6% | 108 | 110% | 100% | 87.4% | 89% | 94.7 | 97.5% | 102% |  |  | 104% | 99.1 | 99.9% |  | 117% | 109% |
| CC(C)C(=O)OCCOc1ccc(C(C)(C)C)cc1 | 92.3 | 103 | 89.4 | 89.6% | 93.7 | 101% | 100% | 98.6% | 97.7% | 99.5 | 103% | 98.6% | 108 | 104% | 107% | 93.9 | 100% |  | 114% | 98.6% |
| Nc1ncnc(Nc2ccc(C(F)(F)F)cc2)n1 | 103 | 99.7 | 99.8 | 97.8% | 109 | 98.2% | 93.2% | 116% | 109% | 102 | 99.8% |  | 100 | 100% | 113% | 108 | 104% |  | 96.6% | 102% |
| c1ccc(Nc2ccccn2)nc1 | 95 | 91.8 | 96.8 | 96.7% | 99.4 | 96% | 95% | 90.9% | 71.2% |  | 102% | 100% |  | 114% | 108% | 113 | 112% |  | 91.7% |  |
